Reference: PubChem BioAssay (EPA / NIEHS)
Some structures have more than one record in an assay (separate samples or runs), and their calls can disagree. Active and inactive are the calls of the source. How the source made its calls: active means hit-call score of the fitted dose curve at least 0.9, where 1 is the maximum; inactive means score below 0.9.

Assay: ATG_TGFb_CIS: Attagene CIS-FACTORIAL HepG2 Assay for human Transforming Growth Factor (TGF) (AID 2282967)
Conditions: HepG2 Attagene CIS TGFb reporter, mRNA transcription; actives raise or lower the signal
Protocol: ATG_CIS is a cell-based, multiplexed-readout assay that uses HepG2, a human liver cell line, with measurements taken at 24 hours after chemical dosing in a 24-well plate.ATG_TGFb_CIS is one of 52 assay component(s) measured or calculated from the ATG_CIS assay. It is designed to make measurements of mRNA induction, a form of inducible reporter, as detected with fluorescence intensity signals by Reverse transcription polymerase chain reaction (RT-PCR) and Capillary electrophoresis technology.Data from the assay component ATG_TGFb_CIS was analyzed into 1 assay endpoint. This assay endpoint, ATG_TGFb_CIS, was analyzed with bidirectional fitting relative to DMSO as the negative control and baseline of activity. Using a type of inducible reporter, measures of mRNA for gain or loss-of-signal activity can be used to understand the reporter gene at the transcription factor-level as they relate to the gene TGFB1. Furthermore, this assay endpoint can be referred to as a primary readout, because this assay has produced multiple assay endpoints where this one serves a reporter gene function. To generalize the intended target to other relatable targets, this assay endpoint is annotated to the growth factor intended target family, where the subfamily is transforming growth factor beta.
Human liver HepG2 cells are transiently transfected with multiple reporter transcription units (MRTUs) in 6-well plates using FuGene 6 reagent (Roche; 3 ml FuGene/1 mg DNA). The MRTU constructs are regulated by a cis-regulating element (promoter). […] A major difference between the CIS and TRANS system is that in CIS activities of endogenous TFs are measured, whereas the TRANS assay evaluates changes in activities of exogenous, chimeric NR-Gal4 proteins. […] At the end of 24 hour incubation, total RNA was isolated using TriZol reagent (Invitrogen). The isolated RNA is then reverse-transcribed using oligo(dT) primer and Mo-MLV reverse transcriptase (Invitrogen) with DNAse I (Ambion) treatment for 30 min. The one-tenth of the produced cDNA was amplified by PCR using Taq DNA polymerase (Invitrogen) and two reporter sequence-specific primers. The PCR products were fluorescently labeled by primer extension with 6-arboxyfluorescein (6-FAM) 5'-labeled reporter sequence-specific primer (2 min at 95 C, 20 s at 68 C and 10 min at 72 C) and these products were digested with 5U of HpaI (New England Biolabs) for 2h at 37 C. The fragments were purified using Qiaquick PCR columns (Qiagen), analyzed on an ABI 3130xL genetic analyzer (Applied Biosystems) with peak positions identified by using a set of X-rhodamine (ROX)-labeled MapMarker1000 molecular weight standards (BioVentures). The raw capillary electrophoresis data was processed using Attagraph software (Attagene).

SMILES | outcome | AC50
CCCCC(CC)CN1C(=O)C2C3C=CC(C3)C2C1=O (stereo not given) | inactive | –
COc1c(Cl)ccc(Cl)c1C(=O)O | inactive | –
CCCN(CCC)c1c([N+](=O)[O-])cc(C(F)(F)F)c(N)c1[N+](=O)[O-] | inactive | –
O=C(Nc1ccc([N+](=O)[O-])cc1Cl)c1cc(Cl)ccc1O | inactive | –
Oc1ccc(C(c2ccc(O)cc2)C(Cl)(Cl)Cl)cc1 | inactive | –
N#CSCSc1nc2ccccc2s1 | inactive | 1.52 µM (active)
OB(O)O | inactive | –
COc1nc(C)nc(NC(=O)NS(=O)(=O)c2ccccc2OCCCl)n1 | inactive | –
C#CCOC(=O)[C@@H](C)Oc1ccc(Oc2ncc(Cl)cc2F)cc1 | inactive | –
O=C(O)C1(C(=O)Nc2ccc(Cl)cc2Cl)CC1 | inactive | –
CSC(=O)c1cccc2nnsc12 | inactive | –
CCCOC(=O)c1ccc(C(=O)OCCC)nc1 | inactive | –
CCC(C)OC(=O)N1CCCCC1CCO (stereo not given) | inactive | –
CC(C)(C)[C@@H](O)[C@@H](Cc1ccc(Cl)cc1)n1cncn1 | inactive | –
CCCCCOC(=O)COc1cc(N2C(=O)C3=C(CCCC3)C2=O)c(F)cc1Cl | inactive | –
COC(=O)c1cccc(C)c1S(=O)(=O)NC(=O)Nc1nc(OCC(F)(F)F)nc(N(C)C)n1 | inactive | –
c1ccc(Nc2ccccc2)cc1 | inactive | –
CC(C)CCCCCCc1ccc(O)cc1 | inactive | –
COC(=O)c1c(Cl)nn(C)c1S(=O)(=O)NC(=O)Nc1nc(OC)cc(OC)n1 | inactive | –

SMILES | outcome | AC50
c1ccc2[nH]c(-c3cscn3)nc2c1 | inactive | –
S=C(S)NCCNC(=S)S.[Mn+2].[S-]C([S-])=NCCN=C([S-])[S-].[Zn+2] | inactive | –
CC1(C)C(C=C(Cl)Cl)C1C(=O)OCc1cccc(Oc2ccccc2)c1 (stereo not given) | inactive | –
CCCCOC(=O)[C@@H](C)Oc1ccc(Oc2ccc(C(F)(F)F)cn2)cc1 | inactive | –
C[C@]12C[C@H](O)[C@H]3[C@@H](CCC4=CC(=O)CC[C@@]43C)[C@@H]1CC[C@@H]2C(=O)CO | inactive | –
COCCO | inactive | –
Cc1nn(C)c(Oc2ccccc2)c1C=NOCc1ccc(C(=O)OC(C)(C)C)cc1 | – | 3.15 µM (active)
CCOC(=O)NCCOc1ccc(Oc2ccccc2)cc1 | inactive | –
CCOC(=O)C(C)Oc1ccc(Oc2cnc3cc(Cl)ccc3n2)cc1 (stereo not given) | inactive | –
CCOC(=O)c1ccc(O)cc1 | inactive | –
C#C[C@]1(O)CC[C@H]2[C@@H]3CCC4=CC(=O)CC[C@@H]4[C@H]3CC[C@@]21CC | inactive | –
COC(=O)c1ccccc1C(=O)O | inactive | –
CCCN(CCC)C(=O)SCC | inactive | –
CC(C)(c1ccc(O)cc1)c1ccc(O)cc1 | inactive | 43.6 µM (active)
CCOC(=O)COc1cc(-n2ncc(C(F)(F)F)c(C)c2=O)c(F)cc1Cl | inactive | –
CCNc1nc(N)nc(Cl)n1 | inactive | –
CCC(O)=C1C(=O)CC(C(=O)O)CC1=O (stereo not given) | inactive | –
N[C@@H](Cc1cc(I)c(Oc2ccc(O)c(I)c2)c(I)c1)C(=O)O | inactive | –
COC(=O)c1ccc(CNS(C)(=O)=O)cc1S(=O)(=O)NC(=O)Nc1nc(OC)cc(OC)n1 | inactive | –
